Consider 32 targets from the supplement of paper PMC10849652.

The full data set covers some 8,800 targets. This sample favours those with a hit. About 0.5% of all pairs of compound and target were hits. Values without a mark were called inactive.

Chain of UniProt O94762 (O94762 whole entry, looked up): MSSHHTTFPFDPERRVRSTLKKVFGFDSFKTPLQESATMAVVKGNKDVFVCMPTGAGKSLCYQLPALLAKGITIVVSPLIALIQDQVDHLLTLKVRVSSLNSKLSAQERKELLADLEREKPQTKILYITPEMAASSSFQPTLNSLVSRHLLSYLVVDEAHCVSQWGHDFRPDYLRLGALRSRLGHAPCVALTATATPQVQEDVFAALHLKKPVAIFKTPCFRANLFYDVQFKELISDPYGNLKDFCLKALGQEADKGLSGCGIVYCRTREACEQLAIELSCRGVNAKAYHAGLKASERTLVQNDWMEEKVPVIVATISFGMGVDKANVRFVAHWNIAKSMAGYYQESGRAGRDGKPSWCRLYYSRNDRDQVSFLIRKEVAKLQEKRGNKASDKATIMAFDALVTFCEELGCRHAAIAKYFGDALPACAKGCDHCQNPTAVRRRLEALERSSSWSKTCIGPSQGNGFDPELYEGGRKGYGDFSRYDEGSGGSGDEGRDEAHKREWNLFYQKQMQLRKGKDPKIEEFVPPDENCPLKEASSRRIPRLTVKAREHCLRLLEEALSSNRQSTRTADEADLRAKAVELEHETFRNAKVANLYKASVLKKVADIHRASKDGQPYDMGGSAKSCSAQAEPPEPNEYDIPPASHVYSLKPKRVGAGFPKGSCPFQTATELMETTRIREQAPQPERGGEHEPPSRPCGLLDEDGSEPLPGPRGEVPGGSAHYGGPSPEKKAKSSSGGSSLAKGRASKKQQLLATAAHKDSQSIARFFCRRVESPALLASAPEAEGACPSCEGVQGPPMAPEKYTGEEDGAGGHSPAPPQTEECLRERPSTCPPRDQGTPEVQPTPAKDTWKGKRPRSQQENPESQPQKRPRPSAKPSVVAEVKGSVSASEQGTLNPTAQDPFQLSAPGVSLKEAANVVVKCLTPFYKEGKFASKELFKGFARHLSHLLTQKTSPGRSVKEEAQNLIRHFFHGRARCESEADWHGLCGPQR
Chain of UniProt Q6GYQ0 (Q6GYQ0 whole entry, looked up): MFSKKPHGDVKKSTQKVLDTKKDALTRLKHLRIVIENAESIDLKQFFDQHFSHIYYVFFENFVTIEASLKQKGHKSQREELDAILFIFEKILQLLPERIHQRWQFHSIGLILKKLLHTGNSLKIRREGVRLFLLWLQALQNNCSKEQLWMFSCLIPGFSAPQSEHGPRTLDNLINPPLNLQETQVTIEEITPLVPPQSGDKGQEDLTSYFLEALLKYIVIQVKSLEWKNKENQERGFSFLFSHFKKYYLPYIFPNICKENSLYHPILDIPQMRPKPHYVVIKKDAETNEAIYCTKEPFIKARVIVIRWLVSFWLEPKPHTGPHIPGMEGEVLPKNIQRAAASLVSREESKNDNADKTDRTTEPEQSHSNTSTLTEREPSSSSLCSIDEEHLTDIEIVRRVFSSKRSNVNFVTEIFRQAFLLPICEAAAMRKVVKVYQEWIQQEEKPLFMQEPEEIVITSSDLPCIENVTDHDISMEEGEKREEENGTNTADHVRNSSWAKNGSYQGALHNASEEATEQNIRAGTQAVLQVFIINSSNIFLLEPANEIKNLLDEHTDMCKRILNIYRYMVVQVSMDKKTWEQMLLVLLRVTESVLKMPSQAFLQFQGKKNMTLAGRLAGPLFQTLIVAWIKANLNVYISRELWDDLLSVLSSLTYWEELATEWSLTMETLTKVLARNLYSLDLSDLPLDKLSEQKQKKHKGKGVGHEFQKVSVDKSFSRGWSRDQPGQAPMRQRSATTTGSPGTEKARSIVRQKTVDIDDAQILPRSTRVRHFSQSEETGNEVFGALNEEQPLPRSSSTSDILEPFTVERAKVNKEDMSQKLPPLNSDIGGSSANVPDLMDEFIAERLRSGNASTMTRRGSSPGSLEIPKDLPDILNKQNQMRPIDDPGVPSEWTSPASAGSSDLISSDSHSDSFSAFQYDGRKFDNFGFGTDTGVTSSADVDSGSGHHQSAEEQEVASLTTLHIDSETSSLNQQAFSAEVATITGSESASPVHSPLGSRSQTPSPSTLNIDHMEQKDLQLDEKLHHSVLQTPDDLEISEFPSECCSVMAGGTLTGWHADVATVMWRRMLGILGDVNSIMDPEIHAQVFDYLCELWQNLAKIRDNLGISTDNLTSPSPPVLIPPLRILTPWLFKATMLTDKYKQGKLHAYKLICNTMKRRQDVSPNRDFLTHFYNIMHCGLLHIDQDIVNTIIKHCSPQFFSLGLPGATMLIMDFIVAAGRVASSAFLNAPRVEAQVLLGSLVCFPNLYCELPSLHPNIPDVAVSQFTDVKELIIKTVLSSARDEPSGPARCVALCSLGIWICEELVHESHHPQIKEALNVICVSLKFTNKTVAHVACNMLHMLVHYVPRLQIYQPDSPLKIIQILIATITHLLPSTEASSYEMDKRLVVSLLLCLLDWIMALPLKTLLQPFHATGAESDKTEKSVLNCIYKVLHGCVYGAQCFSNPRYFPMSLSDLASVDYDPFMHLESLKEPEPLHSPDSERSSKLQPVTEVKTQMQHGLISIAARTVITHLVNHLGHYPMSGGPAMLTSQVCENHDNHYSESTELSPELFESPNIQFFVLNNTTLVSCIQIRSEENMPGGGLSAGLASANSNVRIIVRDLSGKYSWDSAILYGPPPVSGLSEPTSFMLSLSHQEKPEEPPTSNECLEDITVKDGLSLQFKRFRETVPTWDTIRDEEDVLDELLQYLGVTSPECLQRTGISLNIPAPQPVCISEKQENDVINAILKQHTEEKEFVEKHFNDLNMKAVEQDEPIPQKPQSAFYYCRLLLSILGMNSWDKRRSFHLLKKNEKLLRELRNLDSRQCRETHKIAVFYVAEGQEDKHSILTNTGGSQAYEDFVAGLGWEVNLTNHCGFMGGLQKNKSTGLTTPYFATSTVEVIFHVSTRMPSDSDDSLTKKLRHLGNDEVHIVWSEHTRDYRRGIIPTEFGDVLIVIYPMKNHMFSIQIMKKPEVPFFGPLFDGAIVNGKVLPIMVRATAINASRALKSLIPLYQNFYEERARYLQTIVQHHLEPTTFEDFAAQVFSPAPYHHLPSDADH
Chain of UniProt O94855 (O94855 whole entry, looked up): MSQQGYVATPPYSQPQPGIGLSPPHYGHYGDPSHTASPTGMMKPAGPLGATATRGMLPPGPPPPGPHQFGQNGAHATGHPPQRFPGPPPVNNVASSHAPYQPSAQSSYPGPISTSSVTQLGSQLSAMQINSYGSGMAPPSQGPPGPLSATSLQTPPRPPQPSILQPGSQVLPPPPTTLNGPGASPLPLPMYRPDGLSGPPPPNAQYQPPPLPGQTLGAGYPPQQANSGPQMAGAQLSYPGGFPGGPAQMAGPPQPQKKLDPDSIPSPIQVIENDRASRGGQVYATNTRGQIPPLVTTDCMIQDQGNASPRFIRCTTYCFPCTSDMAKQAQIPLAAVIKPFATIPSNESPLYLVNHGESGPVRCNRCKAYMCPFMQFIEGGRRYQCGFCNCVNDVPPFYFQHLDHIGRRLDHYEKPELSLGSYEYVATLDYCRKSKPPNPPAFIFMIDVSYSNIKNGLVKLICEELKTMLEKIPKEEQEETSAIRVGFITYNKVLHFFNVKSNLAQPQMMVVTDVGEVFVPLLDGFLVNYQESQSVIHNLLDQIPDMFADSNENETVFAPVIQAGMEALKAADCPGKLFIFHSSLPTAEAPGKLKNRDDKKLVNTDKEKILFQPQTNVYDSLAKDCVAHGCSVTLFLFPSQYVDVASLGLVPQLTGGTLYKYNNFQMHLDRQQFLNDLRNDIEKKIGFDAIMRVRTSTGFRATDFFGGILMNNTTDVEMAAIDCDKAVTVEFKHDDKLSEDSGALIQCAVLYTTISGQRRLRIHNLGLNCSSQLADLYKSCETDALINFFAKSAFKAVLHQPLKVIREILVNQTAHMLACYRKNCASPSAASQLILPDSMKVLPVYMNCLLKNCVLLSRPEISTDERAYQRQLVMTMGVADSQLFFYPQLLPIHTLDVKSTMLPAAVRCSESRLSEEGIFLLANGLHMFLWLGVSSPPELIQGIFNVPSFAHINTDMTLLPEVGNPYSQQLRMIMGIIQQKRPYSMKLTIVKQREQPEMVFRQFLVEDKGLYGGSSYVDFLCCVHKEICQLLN
Chain of UniProt O43819 (O43819 whole entry, looked up): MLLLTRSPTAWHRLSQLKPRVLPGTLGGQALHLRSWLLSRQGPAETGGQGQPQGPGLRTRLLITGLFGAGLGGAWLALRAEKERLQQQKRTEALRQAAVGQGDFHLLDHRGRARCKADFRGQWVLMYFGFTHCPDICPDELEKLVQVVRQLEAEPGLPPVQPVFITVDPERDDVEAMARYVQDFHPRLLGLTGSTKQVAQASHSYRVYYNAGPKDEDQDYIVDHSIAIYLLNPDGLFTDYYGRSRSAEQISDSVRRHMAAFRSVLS
Chain of UniProt P23443 (P23443 whole entry, looked up): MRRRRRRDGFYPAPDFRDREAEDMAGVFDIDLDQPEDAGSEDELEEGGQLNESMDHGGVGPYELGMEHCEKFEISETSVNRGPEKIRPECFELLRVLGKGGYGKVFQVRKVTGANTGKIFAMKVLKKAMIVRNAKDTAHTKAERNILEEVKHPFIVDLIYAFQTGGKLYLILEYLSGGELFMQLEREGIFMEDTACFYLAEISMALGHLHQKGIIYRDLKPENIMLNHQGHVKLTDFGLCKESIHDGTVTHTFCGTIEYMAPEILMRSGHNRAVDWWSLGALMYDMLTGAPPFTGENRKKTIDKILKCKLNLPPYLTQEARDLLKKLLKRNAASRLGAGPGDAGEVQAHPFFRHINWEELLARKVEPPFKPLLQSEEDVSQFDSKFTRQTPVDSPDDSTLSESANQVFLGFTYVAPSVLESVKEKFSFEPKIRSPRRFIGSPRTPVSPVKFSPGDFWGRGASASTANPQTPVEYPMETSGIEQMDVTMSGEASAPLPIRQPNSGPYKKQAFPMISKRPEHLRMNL
Chain of UniProt Q00765 (Q00765 whole entry, looked up): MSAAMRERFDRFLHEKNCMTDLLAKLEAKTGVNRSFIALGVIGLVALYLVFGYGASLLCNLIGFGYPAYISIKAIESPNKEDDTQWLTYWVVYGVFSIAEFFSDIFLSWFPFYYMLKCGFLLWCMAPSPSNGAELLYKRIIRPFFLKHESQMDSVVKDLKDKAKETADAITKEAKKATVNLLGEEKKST

Compound in the first experiment: COc1cc(Nc2ncc3c(n2)-c2ccc(Cl)cc2C(c2c(F)cccc2OC)=NC3)ccc1C(=O)O [alisertib]
The experiment is described as follows: log2 fold change, soluble protein after heating vs DMSO (PISA); higher = thermal stabilisation; K562 lysate, 10 uM; active = over 0.2 and 3.5 SD of the protein, either way, in both replicates (recomputed). In outline: (§1)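 Values give the log-two fold change in thermal stability against solvent controls, from duplicates. Crude K562 extract at 1 mg/mL protein, made by dounce homogenisation in PBS pH 7.4 with 1 mM MgCl2, was treated with 10 μM compound for 30 min. After 3 min heating across 48°C-58°C, aliquots were pooled, adjusted to 0.5% NP-40 at 4°C and centrifuged at 21,000xg for 90 min. The supernatant was measured by TMTpro 16plex LC-MS/MS with channel sums equalised.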
As to SEC24D isoform 2 (UniProt O94855), the log2 fold change is 0.005.

In the case of SCO2 (UniProt O43819), the log2 fold change is -0.115.

For the target RALGAPA1 isoform 6 (UniProt Q6GYQ0), the log2 fold change is -0.029.

In the case of RECQL5 (UniProt O94762), the log2 fold change was -0.003.

As for RRAGA (UniProt Q7L523), the log2 fold change was -0.161.

For RPS6KB1 (UniProt P23443), the log2 fold change is -0.02.

For RANBP2 (UniProt P49792), the log2 fold change was -0.01.

Consider RCOR3 isoform 3 (UniProt Q9P2K3), for which the log2 fold change is 0.003.

In the case of SCD (UniProt O00767), the log2 fold change is 0.006.

Compound in a further experiment: COc1cc2nc(-c3cc(F)ccc3O)nc(N[C@@H]3CNC[C@H]3C(C)(C)O)c2cc1OC
The description is as above. In outline:
as §1
For RAB21 (UniProt Q9UL25), the log2 fold change was 0.013.

Regarding RPS6KA5 (UniProt O75582), the log2 fold change was 0.104.

Consider RPS26P11 (UniProt Q5JNZ5), for which the log2 fold change was -0.032.

With SATB2 (UniProt Q9UPW6), the log2 fold change was -0.008.

Consider RAPGEF2, A0A2R8YGD3, for which the log2 fold change was -0.017.

With RPN2 (UniProt P04844), the log2 fold change is -0.03.

In the case of RAI14 isoform 2 (UniProt Q9P0K7), the log2 fold change is 0.

On to RPS18 (UniProt P62269), for which the log2 fold change is 0.001.

With ROCK1 (UniProt Q13464), the log2 fold change is 0.022.

Take RPTOR (UniProt Q8N122): the log2 fold change is -0.005.

In the case of RAB1B (UniProt Q9H0U4), the log2 fold change was 0.003.

In the case of RIOK1 (UniProt Q9BRS2), the log2 fold change is 0.168.

In the case of RAE1 (UniProt P78406), the log2 fold change is -0.002.

As to REEP5 (UniProt Q00765), the log2 fold change is 0.001.

Consider RPLP0P6 (UniProt Q8NHW5), for which the log2 fold change was 0.023.

With SCCPDH (UniProt Q8NBX0), the log2 fold change is 0.005.

For RINT1 (UniProt Q6NUQ1), the log2 fold change is 0.065.

SEC61G (UniProt P60059): the log2 fold change was 0.009.

Regarding SEH1L isoform 1 (UniProt Q96EE3), the log2 fold change is 0.01.

On to RAD50 isoform 2 (UniProt Q92878), for which the log2 fold change was 0.001.

Regarding RIOK3 (UniProt O14730), the log2 fold change was 0.

For the target SEC13 isoform 3 (UniProt P55735), the log2 fold change was -0.004.

For the target RAC2 (UniProt P15153), the log2 fold change was 0.056.

As to SEC24D isoform 2 (UniProt O94855), the log2 fold change is 0.006.

For the target SCO2 (UniProt O43819), the log2 fold change was 0.046.

Turning to RALGAPA1 isoform 6 (UniProt Q6GYQ0), the log2 fold change is 0.047.

For RECQL5 (UniProt O94762), the log2 fold change is 0.09.

With RRAGA (UniProt Q7L523), the log2 fold change was 0.017.

In the case of RPS6KB1 (UniProt P23443), the log2 fold change is 0.166.

In the case of RANBP2 (UniProt P49792), the log2 fold change is 0.

Take RCOR3 isoform 3 (UniProt Q9P2K3): the log2 fold change was -0.006.

On to SCD (UniProt O00767), for which the log2 fold change is 0.004.

Compound in a further experiment: COc1cc2ncnc(Nc3ccc(F)c(Cl)c3)c2cc1OCCCN1CCOCC1 [gefitinib]
The description is as above. The procedure, abridged: as §1
Regarding RAB21 (UniProt Q9UL25), the log2 fold change was 0.003.

For RPS6KA5 (UniProt O75582), the log2 fold change was 0.11.

As to RPS26P11 (UniProt Q5JNZ5), the log2 fold change is -0.056.

With SATB2 (UniProt Q9UPW6), the log2 fold change is 0.01.

Take RAPGEF2, A0A2R8YGD3: the log2 fold change was -0.042.

As for RPN2 (UniProt P04844), the log2 fold change was 0.011.

RAI14 isoform 2 (UniProt Q9P0K7): the log2 fold change was 0.029.

As to RPS18 (UniProt P62269), the log2 fold change is -0.032.

Consider ROCK1 (UniProt Q13464), for which the log2 fold change was -0.004.

RPTOR (UniProt Q8N122): the log2 fold change was -0.007.

On to RAB1B (UniProt Q9H0U4), for which the log2 fold change is 0.064.

For RIOK1 (UniProt Q9BRS2), the log2 fold change was -0.019.

As for RAE1 (UniProt P78406), the log2 fold change is 0.033.

For the target REEP5 (UniProt Q00765), the log2 fold change was -0.092.

On to RPLP0P6 (UniProt Q8NHW5), for which the log2 fold change was -0.019.

On to SCCPDH (UniProt Q8NBX0), for which the log2 fold change was -0.063.

With RINT1 (UniProt Q6NUQ1), the log2 fold change was 0.035.

In the case of SEC61G (UniProt P60059), the log2 fold change was 0.036.

Consider SEH1L isoform 1 (UniProt Q96EE3), for which the log2 fold change is -0.004.

Turning to RAD50 isoform 2 (UniProt Q92878), the log2 fold change is -0.016.

Take RIOK3 (UniProt O14730): the log2 fold change is 0.055.

For the target SEC13 isoform 3 (UniProt P55735), the log2 fold change is 0.03.

RAC2 (UniProt P15153): the log2 fold change was 0.016.

Regarding SEC24D isoform 2 (UniProt O94855), the log2 fold change is 0.006.

Regarding SCO2 (UniProt O43819), the log2 fold change was 0.114.

For RALGAPA1 isoform 6 (UniProt Q6GYQ0), the log2 fold change is 0.056.

Regarding RECQL5 (UniProt O94762), the log2 fold change was 0.03.

As for RRAGA (UniProt Q7L523), the log2 fold change is 0.04.

For the target RPS6KB1 (UniProt P23443), the log2 fold change was 0.062.

For RANBP2 (UniProt P49792), the log2 fold change was -0.013.

In the case of RCOR3 isoform 3 (UniProt Q9P2K3), the log2 fold change was 0.026.

Regarding SCD (UniProt O00767), the log2 fold change was 0.011.
